Reference: PubChem BioAssay (EPA / NIEHS)
Activity calls are given as the source filed them. Rule for the calls: active = hit-call score of the fitted dose curve at least 0.9, where 1 is the maximum; inactive = score below 0.9.

Key:
Conditions in all cases: mRNA level, 48 h; actives raise or lower the signal
[1] = read-out: Early growth response protein 1 (EGR1) transcription factor, EGR1 (gene 1958); test: LTEA_HepaRG_EGR1: Life Technologies and Expression Analysis (LTEA) Assay for Early growth response protein 1 (EGR1) transcription factor using HepaRG (AID 2283490)
Outline: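 EGR1 expression change in human HepaRG after 48 h chemical exposure, assessed by housekeeping-normalized qRT-PCR; concentration-response up to 100 uM, fitted in both directions against DMSO controls.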

[2] = read-out: Ezrin (EZR), EZR (gene 7430); test: LTEA_HepaRG_EZR: Life Technologies and Expression Analysis (LTEA) Assay for Ezrin (EZR) using HepaRG (AID 2283491)
Outline: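 EZR transcript levels came from Fluidigm qRT-PCR and were normalized to three housekeeping genes after 48 h chemical exposure of HepaRG cells. Dosing used an 8-point half-log series with a 100 uM top concentration in 0.5% DMSO, tested in duplicate; both directions were fitted versus vehicle.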

[3] = read-out: Cytochrome P450 3A7 (Homo sapiens) (UniProt P24462); test: LTEA_HepaRG_CYP3A7: Life Technologies and Expression Analysis (LTEA) Assay for CYP3A7 using HepaRG (AID 2283492)
Outline: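 qRT-PCR of CYP3A7 in HepaRG lysates after 48 h treatment; concentration-response (8 points, max 100 uM) analysed bidirectionally relative to 0.5% DMSO controls.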

CYP3A5 (gene 1577) = test: LTEA_HepaRG_CYP3A5: Life Technologies and Expression Analysis (LTEA) Assay for CYP3A5 using HepaRG (AID 2283493)
Outline: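 Human HepaRG hepatic cells receive 48 h chemical treatment at eight concentrations (half-log steps from 100 uM) in 0.5% DMSO. Expression of CYP3A5 is quantified by Fluidigm qRT-PCR and normalized to three reference genes.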

[4] = read-out: Fatty Acid-Binding Protein 1 (FABP1), FABP1 (gene 2168); test: LTEA_HepaRG_FABP1: Life Technologies and Expression Analysis (LTEA) Assay for Fatty Acid-Binding Protein 1 (FABP1) using HepaRG (AID 2283494)
Outline: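 Values reflect bidirectional concentration-response fitting of FABP1 mRNA change against 0.5% DMSO controls. Human HepaRG cultures received eight half-log doses (top 100 uM) for 48 h; expression quantified by TaqMan qRT-PCR with housekeeping-gene normalization.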

[5] = read-out: Cytochrome P450 4A22 (Homo sapiens) (UniProt Q5TCH4); test: LTEA_HepaRG_CYP4A22: Life Technologies and Expression Analysis (LTEA) Assay for Cytochrome P450 4A22 (CYP4A22) using HepaRG (AID 2283495)
Outline: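 Concentration-response (8 points, max 100 uM, 0.5% DMSO) in human HepaRG liver cells after 48 h exposure. CYP4A22 mRNA by TaqMan qRT-PCR with housekeeping-gene normalization.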

[6] = read-out: Cytochrome P450 7A1 (Homo sapiens) (UniProt P22680); test: LTEA_HepaRG_CYP7A1: Life Technologies and Expression Analysis (LTEA) Assay for Cytochrome P450 7A1 (CYP7A1) using HepaRG (AID 2283496)
Outline: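 HepaRG, 48 h exposure, 8-pt half-log series from 100 uM, 0.5% DMSO vehicle, duplicates. Readout: TaqMan qRT-PCR mRNA vs three housekeeping genes; bidirectional curve fit against DMSO baseline.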

[7] = read-out: Glutathione S-Transferase (GSTA2), GSTA2 (gene 2939); test: LTEA_HepaRG_GSTA2: Life Technologies and Expression Analysis (LTEA) Assay for Glutathione S-Transferase (GSTA2) using HepaRG (AID 2283497)
Outline: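 Oxidative-stress marker GSTA2 is quantified by TaqMan qRT-PCR in HepaRG cultures treated 48 h across an eight-point range to 100 uM. Expression is normalized to endogenous controls and compared with 0.5% DMSO vehicle.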

[8] = read-out: Glutamate-cysteine ligase catalytic (GCLC), GCLC (gene 2729); test: LTEA_HepaRG_GCLC: Life Technologies and Expression Analysis (LTEA) Assay for Glutamate-cysteine ligase catalytic (GCLC) using HepaRG (AID 2283498)
Outline: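 Oxidative-stress marker GCLC is measured as mRNA change in human HepaRG liver cells after 48 h chemical treatment in 0.5% DMSO, eight concentrations from 100 uM. Activity is fitted bidirectionally against vehicle.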

[9] = read-out: growth arrest and DNA damage 45 (GADD45G), GADD45G (gene 10912); test: LTEA_HepaRG_GADD45G: Life Technologies and Expression Analysis (LTEA) Assay for growth arrest and DNA damage 45 (GADD45G) using HepaRG (AID 2283499)
Outline: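 Concentration-response in HepaRG: 48 h dosing, 0.5% DMSO, highest level 100 uM. GADD45G expression by qRT-PCR, normalised to endogenous controls; bidirectional fit to DMSO.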

Measured: AC50

Cytochrome P450 3A7 (Homo sapiens), sequence (P24462 whole entry, looked up): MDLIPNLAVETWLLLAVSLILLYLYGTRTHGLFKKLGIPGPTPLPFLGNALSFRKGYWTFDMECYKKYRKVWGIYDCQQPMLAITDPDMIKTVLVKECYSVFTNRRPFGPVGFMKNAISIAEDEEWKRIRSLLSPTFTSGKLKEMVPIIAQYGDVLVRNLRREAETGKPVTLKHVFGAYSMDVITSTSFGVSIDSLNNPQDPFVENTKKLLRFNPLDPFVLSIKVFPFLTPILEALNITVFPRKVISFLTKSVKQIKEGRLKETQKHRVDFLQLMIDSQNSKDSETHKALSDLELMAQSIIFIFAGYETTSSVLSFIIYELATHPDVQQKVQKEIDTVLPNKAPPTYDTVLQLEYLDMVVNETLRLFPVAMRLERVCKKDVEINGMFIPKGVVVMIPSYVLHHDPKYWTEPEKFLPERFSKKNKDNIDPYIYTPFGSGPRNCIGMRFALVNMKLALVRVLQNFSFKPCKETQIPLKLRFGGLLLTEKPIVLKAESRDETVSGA

c1ccc2c(c1)oc1ccccc12
inactive: all assays above

O=P(OCCCl)(OCCCl)OCCCl
inactive: all assays above

O=C(O)C1C2CCC(O2)C1C(=O)O (stereo not given)
inactive: [1] | CYP3A5 (gene 1577) | [8] | [9]
active: [2] 9.92 µM | [3] 61.1 µM | [4] 77.9 µM | [5] 50 µM | [6] 71.5 µM | [7] 72.4 µM

CCCCCCCCCCCCCN1CC(C)OC(C)C1 (stereo not given)
inactive: all assays above

Cc1cccc(N)c1N
active: CYP3A5 (gene 1577) 11.1 µM | [4] 62.6 µM | [5] 50 µM | [6] 46 µM | [7] 50 µM | [9] 50 µM
inactive: [1] | [2] | [3] | [8]

CC(C)(C)C(O)(CCc1ccc(Cl)cc1)Cn1cncn1 (stereo not given)
inactive: [2] | CYP3A5 (gene 1577) | [8]
active: [1] 90.1 µM | [3] 2.43 µM | [4] 11.5 µM | [5] 57 µM | [6] 50 µM | [7] 76.4 µM | [9] 50 µM

Nc1ccc([N+](=O)[O-])cc1
inactive: all assays above

OCCCBr
inactive: all assays above

CCN(CC)CCO
inactive: all assays above

Cc1cc(N=Nc2ccccc2C)ccc1N
inactive: [1] | [2]
active: [3] 6.38 µM | CYP3A5 (gene 1577) 3.11 µM | [4] 5.03 µM | [5] 4.39 µM | [6] 12.8 µM | [7] 5.01 µM | [8] 1.67 µM | [9] 4.14 µM

c1ccc(NNc2ccccc2)cc1
inactive: all assays above

CCC(C)c1ccc(O)cc1 (stereo not given)
active: [8] 0.397 µM
inactive: all other assays above

C=CCc1ccc2c(c1)OCO2
inactive: all assays above

CC(C)(C)OOC(=O)c1ccccc1
inactive: all assays above

c1ccc(C2CO2)cc1 (stereo not given)
inactive: all assays above

Clc1ccc(C(c2ccc(Cl)cc2)C(Cl)(Cl)Cl)cc1
inactive: [1] | [6] | [7] | [8]
active: [2] 50 µM | [4] 50 µM | [5] 50 µM | [9] 16.7 µM

CCN(CC)N=O
not listed: [1] | [6]
inactive: all other assays above

CCCCOC(=O)c1ccccc1C(=O)OCc1ccccc1
inactive: all assays above

CS(=O)(=O)NC(=O)c1cc(Oc2ccc(C(F)(F)F)cc2Cl)ccc1[N+](=O)[O-]
active: [3] 4.43 µM
inactive: all other assays above

CCCCCOC(=O)c1ccccc1C(=O)OCCCCC
active: [5] 79.7 µM
inactive: all other assays above

[O-][Cl+]O
not listed: [5] | [6]
inactive: all other assays above

Clc1ccccc1Cl
inactive: all assays above

O=Cc1ccco1
inactive: all assays above

C1=Cc2cccc3cccc1c23
inactive: all assays above

CC(C)COC(=O)c1ccccc1C(=O)OCC(C)C
inactive: all assays above

C[C@]12C=CC3=C4CCC(=O)C=C4CC[C@H]3[C@@H]1CC[C@@H]2O
active: [4] 47.7 µM | [9] 60.9 µM
inactive: [2] | [7] | [8]

[As]#[In]
inactive: all assays above

Nc1ccc(Cl)cc1N
inactive: [2]
active: [1] 12.9 µM | CYP3A5 (gene 1577) 17.3 µM | [4] 28.2 µM | [5] 29.7 µM | [6] 23.1 µM | [7] 27.9 µM | [8] 32.6 µM | [9] 38.8 µM

CCC[CH2][Sn]([Cl])([CH2]CCC)[CH2]CCC
inactive: [2]
active: [1] 50 µM | [3] 0.377 µM | CYP3A5 (gene 1577) 82.8 µM | [4] 2.31 µM | [7] 1.67 µM | [8] 50 µM | [9] 5.56 µM

c1ccc(N=Nc2ccccc2)cc1
inactive: all assays above

O=[N+]([O-])c1ccc(Oc2ccc(Cl)cc2Cl)cc1
active: [3] 2.45 µM | [8] 27.1 µM
not listed: [1]
inactive: all other assays above

CCNS(=O)(=O)C(F)(F)C(F)(F)C(F)(F)C(F)(F)C(F)(F)C(F)(F)C(F)(F)C(F)(F)F
active: [1] 35.6 µM | [4] 59.3 µM | [6] 48.2 µM | [7] 48.2 µM | [9] 36.6 µM
inactive: [2] | [3] | CYP3A5 (gene 1577) | [8]

c1ccc2c(c1)-c1cccc3cccc-2c13
active: [3] 9.36 µM | [4] 50 µM
not listed: [5] | [6]
inactive: all other assays above

CN(C)C(=O)Nc1ccc(Cl)cc1
inactive: all assays above

CCOc1cccc(C2(N3CCN(c4ccccc4)CC3)CCC(C)CC2)c1 (stereo not given)
inactive: all assays above

Cc1ccc(N=C=O)cc1N=C=O
inactive: [2] | [3] | CYP3A5 (gene 1577)
active: [1] 50 µM | [4] 23 µM | [5] 50 µM | [6] 31.7 µM | [7] 50 µM | [8] 30.3 µM | [9] 50 µM

COP(=S)(OC)SCN1C(=O)c2ccccc2C1=O
not listed: [4]
inactive: all other assays above

[Cl-].[Cl-].[Hg+2]
active: [9] 24.1 µM
inactive: all other assays above

N#CC(Br)(Br)C(N)=O
inactive: all assays above

Nc1cc(Cl)cc(C(=O)O)c1Cl
inactive: all assays above

Nc1ccc(N=Nc2ccccc2)cc1
inactive: [2]
active: [1] 29.4 µM | CYP3A5 (gene 1577) 14.2 µM | [4] 21.4 µM | [5] 13.3 µM | [6] 16.4 µM | [7] 15.1 µM | [8] 7.79 µM | [9] 15.6 µM

CCOC(=O)[C@]1(c2ccccc2)Oc2ccccc2[C@@H]1N
inactive: [1] | [2] | CYP3A5 (gene 1577)
active: [3] 85.4 µM | [4] 90.1 µM | [5] 71.6 µM | [6] 90.5 µM | [7] 76.1 µM | [8] 82.4 µM | [9] 87.9 µM

CC(C)N(Cc1ccccc1)C(=O)C(C)(C)C
active: [3] 11.5 µM | [4] 8.19 µM
inactive: all other assays above
